Here are results for 6 molecules from PubChem BioAssay (NCATS).

Inconclusive results are not listed. Calls of active or inactive are those of the source. Unless noted, the call rests on the fitted dose curve; in most records, active means well fitted curve in the direction sought with a large enough effect; inconclusive means small, poorly fitted or top-dose-only effect, or another doubt; inactive means no such curve, though single readings can be large; an effect the other way counts as inactive or inconclusive.

Assay [1] addresses Lysosomal acid glucosylceramidase (Homo sapiens) (UniProt P04062). Description: Glucocerebrosidase-p2 (AID 348; in the data active means potency below about 10 µM; further: potency means the concentration at half of the fitted maximal effect). The conditions noted are these: purified GBA, blue fluorogenic substrate, 40 min. The gist of the method:
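Compounds titrated from 0.6 nM upwards against 0.2 nM enzyme in pH 5.9 citric acid/KH2PO4, taurocholate, tween-20; blue fluorogenic substrate 80 uM, 40 min room temperature, stopped and read Ex 365/Em 440 for AC50.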

Assay [2] in a line: AP1 Signaling Pathway (AID 357; active means well fitted curve in either direction with a large enough effect, not every such curve was filed as active;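 further: ME-180 reporter cells stimulated with EGF at its EC50 level; on the % scale 0 is the no-effect control and ±100 the full control effect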). The conditions noted are these: ME-180 AP-1-bla reporter, EGF-induced, beta-lactamase ratio, 5 h; at 7.69 µM (top of the series) unless noted. An outline of the steps: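 Modulation of EGF-driven AP-1 transcription was assessed with a beta-lactamase reporter in ME-180 cells. Compound and EC50 EGF were co-incubated 5 hours at 37 °C before 2.5-hour CCF4 loading at room temperature and dual-emission reading.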

The target of assay [3] is Cytochrome P450 1A2 (Homo sapiens) (UniProt P05177). Description: p450-cyp1a2 (AID 410; calls by dose curve; further: potency means the concentration at half of the fitted maximal effect;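 on activity change, negative = inhibition: -100% = full effect of reference inhibitor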). The conditions noted are these: recombinant CYP1A2, luciferin-ME demethylation, luminescence; series mostly up to 57 µM. An outline of the steps: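 Inhibition was calculated relative to 57 uM furafylline (full inhibition). The reaction used human CYP1A2 at 20nM with Luciferin-ME at its Km, 100uM, driven by an NADPH-regenerating system for 60 min at room temperature.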

A short description of assay [4]: NFAT Signaling Pathway (AID 444; active means well fitted curve in either direction with a large enough effect, not every such curve was filed as active;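 further: carbachol stimulus at about its EC50 of 1 µM final; on the % scale 0 is the no-effect control and ±100 the full control effect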). The conditions noted are these: Jurkat NFAT-bla M1, carbachol, beta-lactamase ratio, 5 h; at 7.69 µM (top of the series) unless noted. The gist of the method: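 Read-out: CCF4 FRET ratio (460 nm/530 nm) after 1 h RT dye loading, used for %activity and AC50 from titration series. Cells: Jurkat NFAT-β-lactamase/M1 line, treated with compound plus 1 uM carbachol for 5 h, 37 °C.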

Assay [5] can be described thus: Stat Signaling Pathway (AID 446; active means well fitted curve in either direction with a large enough effect, not every such curve was filed as active;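 further: ME-180 cervical cancer cells given 40 pM IL-6 alongside compound; SIE-controlled beta-lactamase reporter measured as 460/530 nm FRET emission ratio; on the % scale 0 is the no-effect control and ±100 the full control effect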). The conditions noted are these: ME-180 (cervical carcinoma) SIE beta-lactamase reporter, IL-6 stimulated, 5 h; at 7.69 µM (top of the series) unless noted. An outline of the steps:
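ME-180 cells carrying a SIE-driven beta-lactamase reporter are stimulated with 40 pM IL-6 for 5 h at 37C in the presence of compound. The 460/530 nm FRET substrate ratio is read after 2.5 h at RT. Data are normalised to 300 pM IL-6 and to 125 nM JAK inhibitor controls.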

The target of assay [6] is Glucocorticoid receptor (Homo sapiens) (UniProt P04150). The experiment in a line: GR-GFP Redistribution (AID 450;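 active means compounds whose dose series gives a full or clear partial fitted curve of increased nuclear translocation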; further: potency means the concentration at half of the fitted maximal effect). The conditions noted are these: U2OS GR-GFP nuclear translocation, laser cytometry, 2 h.
The target is the same in assay [7]. The experiment in a line: GR-EFC Redistribution (AID 451; calls by dose curve; further: potency means the concentration at half of the fitted maximal effect). The conditions noted are these: CHO-K1 GR-EFC translocation, beta-gal luminescence, 2 h. The gist of the method: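 Translocation of GR-ED fusion to nuclear EA restores b-gal, read by luminescence after 1 h room-temperature detection. Engineered CHO-K1 biosensor cells, 1,000/well, exposed 2 h at 37 C to titrations up to 46 uM final.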

The target of assay [8] is Mitogen-activated protein kinase 10 (Mus musculus) (UniProt Q61831). The experiment in a line: JNK3 AlphaScreen Assay (AID 530; active means well fitted curve in either direction with a large enough effect, not every such curve was filed as active;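 further: kinase came from lysate of stimulated human HepG2 cells; signal reports phosphorylation of biotinylated GST-cJun 1-79 at Ser73 with 10 µM ATP; on the % scale 0 is the no-effect control and ±100 the full control effect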). The conditions noted are these: JNK3 lysate, c-Jun phosphorylation; series mostly up to 57.1 µM. An outline of the steps:
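Room-temperature AlphaScreen kinase assay; pre-activated HepG2 lysate as JNK3 source, biotin-GST-cJun(1-79) substrate, 10 uM ATP, compound 15 min preincubation.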
(Alpha assays give light when donor and acceptor beads are brought close together.)

In assay [9] the target is 3',5'-cyclic-AMP phosphodiesterase 4B (Homo sapiens) (UniProt Q07343). The experiment in a line: qHTS Assay for Inhibitors of PDE-IV (AID 607; active means well fitted activation curve with a large enough effect in the main read-out, with a control signal flat, not every such curve was filed as active; further: % of control where 0% means no effect). The conditions noted are these: HEK293 ACTOne CNG channel cells, membrane potential fluorescence; series mostly up to 22.9 µM. An outline of the steps:
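HEK293 ACTOne cells with CNG channel (1000/well), endogenous PDE4; membrane potential dye, compounds up to 22.9 uM final. Fluorescence Ex 535/Em 590; RO 20-1724 (100 uM final) as reference.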
For orientation: Quantitative high-throughput screening tests each substance at several concentrations.

The target of assay [10] is Cytochrome P450 3A4 (Homo sapiens) (UniProt P08684). Description: qHTS Assay for Activators of Cytochrome P450 3A4 (AID 885). Further: nearly all actives have a fitted effect of over 65% in size. The conditions noted are these: recombinant CYP3A4, Luciferin-PPXE luminescence, 60 min; series mostly up to 57.1 µM. The gist of the method:
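Human CYP3A4 (20 nM) with Luciferin-PPXE at 25 uM (its KM) in 200 mM KPO4; 10 min compound preincubation, then NADPH regeneration and 60 min reaction at RT. Luciferin read by luminescence; normalized to 57 uM ketoconazole full inhibition.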

The nature of assay [11]: qHTS Assay for Lipid Storage Modulators (AID 1519; calls by dose curve). The conditions noted are these: Drosophila S3 cells, BODIPY lipid droplet/cell ratio, laser cytometry, cells loaded with oleic acid; for activity change, negative = inhibition: at 57.5 µM (top of the series). An outline of the steps:
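Cells seeded at 5,000 per well were treated with compounds over a concentration series and loaded with oleic acid (400 uM, as added). Lipid droplet fluorescence (488 nm excitation, 500-530 nm channel) was read by laser-scanning cytometry and normalized to 20 uM Triacsin C.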

Assay [12] deals with Dual specificity protein kinase CLK4 (Homo sapiens) (UniProt Q9HAZ1). The experiment in a line: qHTS Assay for Inhibitors of CDC-like Kinase 4 (Kinase-Glo Assay) (AID 1770). Further: nearly all actives have a fitted effect of over 65% in size. Further: potency means the concentration at half of the fitted maximal effect. The conditions noted are these: recombinant Clk4, Kinase-Glo ATP depletion luminescence; series mostly up to 66.7 µM. The gist of the method: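 Luminescent ATP-depletion read-out (Kinase-Glo) after 4.5 h room-temperature reaction of Clk4 (25 nM final) with RS peptide (100 uM) and ATP (1 uM), pH 7.5 Tris buffer with MgCl2 and DTT.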

The target is the same in assay [13]. Description: qHTS Assay for Inhibitors of CDC-like Kinase 4 (ADP-FP Assay) (AID 1795). Further: nearly all actives have a fitted effect of over 60% in size. Further: potency means the concentration at half of the fitted maximal effect. The conditions noted are these: Transcreener ADP fluorescence polarization; series mostly up to 50 µM. An outline of the steps: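 Kinase activity was measured as ADP production using Transcreener orange tracer (4 nM) and ADP antibody (1 ug/mL) fluorescence polarization, with ADP calculated from a calibration curve. The 1 h reaction contained 6.25 nM Clk4, 1 uM ATP and 100 uM RS peptide at pH 7.5 with Mg2+.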

The target in assay [14] is Ubiquitin carboxyl-terminal hydrolase 1 (Homo sapiens) (UniProt O94782). Description: Inhibitors of USP1/UAF1: Pilot qHTS (AID 504865).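 Further: rhodamine fluorescence freed from ubiquitin-rhodamine substrate followed over time; top concentration of the series differs between compounds; on the % scale 0 is the no-effect control and ±100 the full control effect; nearly all actives have a fitted effect of over 35% in size.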 The conditions noted are these: purified USP1/UAF1, Ub-rhodamine cleavage fluorescence; series mostly up to 54.9 µM. The gist of the method:
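Deubiquitinase activity followed as kinetic rhodamine fluorescence release from 150 nM Ub-Rho. 1 nM USP1/UAF1 with compound, after 15 min room-temperature preincubation, in HEPES pH 7.8 buffer containing TCEP, EDTA, BSA and Tween-20.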

Assay [15] is described as follows: Primary qHTS for small molecule stabilizers of the endoplasmic reticulum resident proteome: Secreted ER Calcium Modulated Protein (SERCaMP) assay (AID 1508630). Further: on the % scale 0 is the no-effect control and ±100 the full control effect. The conditions noted are these: SH-SY5Y GLuc-SERCaMP (Gaussia luciferase released on ER calcium loss) secretion, thapsigargin, luminescence; series mostly up to 38.4 µM. The gist of the method: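 GLuc-SERCaMP-expressing SH-SY5Y cells, pretreated 16 h with compound, are challenged with thapsigargin to empty ER calcium stores; after 4 h, coelenterazine is added directly to the medium and luminescence is imaged.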

Assay [16] addresses Dual specificity protein kinase CLK4 (Homo sapiens) (UniProt Q9HAZ1). The experiment in a line: qHTS Assay for Inhibitors of CDC-like Kinase 4 (ADP-Glo Assay) (AID 1771). Further: on the % scale 0 is the no-effect control and ±100 the full control effect; nearly all actives have a fitted effect of over 70% in size. The conditions noted are these: recombinant CLK4, ADP-Glo luminescence; series mostly up to 80 µM. An outline of the steps: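 Kinase reaction: Clk4 at 25 nM, RS repeat peptide substrate at 100 uM, ATP at 1 uM, 1 hr, room temperature. Product ADP detected as luciferase signal via ADP-Glo.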

[17] abbreviates: measured here: cell count channel max response.
Setting [18] is: measured here: lipid channel max response.

Glucocorticoid receptor (Homo sapiens), sequence (P04150 whole entry, looked up, the tested form may be a part): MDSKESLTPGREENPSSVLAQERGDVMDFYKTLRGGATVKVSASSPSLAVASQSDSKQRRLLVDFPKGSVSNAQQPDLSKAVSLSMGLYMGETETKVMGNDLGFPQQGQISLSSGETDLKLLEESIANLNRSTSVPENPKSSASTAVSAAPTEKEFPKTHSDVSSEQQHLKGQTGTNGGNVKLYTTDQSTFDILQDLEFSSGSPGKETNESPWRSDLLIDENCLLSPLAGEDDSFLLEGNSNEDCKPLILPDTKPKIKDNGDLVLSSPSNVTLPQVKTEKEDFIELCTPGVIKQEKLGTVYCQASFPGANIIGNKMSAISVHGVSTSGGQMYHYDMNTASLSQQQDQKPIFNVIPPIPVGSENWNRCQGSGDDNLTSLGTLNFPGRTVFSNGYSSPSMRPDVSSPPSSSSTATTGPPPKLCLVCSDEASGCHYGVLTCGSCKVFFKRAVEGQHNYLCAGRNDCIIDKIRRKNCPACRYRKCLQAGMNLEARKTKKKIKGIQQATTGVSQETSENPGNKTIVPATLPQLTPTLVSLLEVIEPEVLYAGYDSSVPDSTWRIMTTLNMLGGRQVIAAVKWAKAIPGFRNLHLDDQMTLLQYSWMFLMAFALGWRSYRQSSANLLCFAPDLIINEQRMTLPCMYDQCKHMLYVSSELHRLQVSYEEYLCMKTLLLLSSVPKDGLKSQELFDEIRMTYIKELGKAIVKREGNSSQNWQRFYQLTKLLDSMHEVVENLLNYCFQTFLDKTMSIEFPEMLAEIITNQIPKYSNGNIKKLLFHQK
3',5'-cyclic-AMP phosphodiesterase 4B (Homo sapiens), sequence (Q07343 whole entry, looked up): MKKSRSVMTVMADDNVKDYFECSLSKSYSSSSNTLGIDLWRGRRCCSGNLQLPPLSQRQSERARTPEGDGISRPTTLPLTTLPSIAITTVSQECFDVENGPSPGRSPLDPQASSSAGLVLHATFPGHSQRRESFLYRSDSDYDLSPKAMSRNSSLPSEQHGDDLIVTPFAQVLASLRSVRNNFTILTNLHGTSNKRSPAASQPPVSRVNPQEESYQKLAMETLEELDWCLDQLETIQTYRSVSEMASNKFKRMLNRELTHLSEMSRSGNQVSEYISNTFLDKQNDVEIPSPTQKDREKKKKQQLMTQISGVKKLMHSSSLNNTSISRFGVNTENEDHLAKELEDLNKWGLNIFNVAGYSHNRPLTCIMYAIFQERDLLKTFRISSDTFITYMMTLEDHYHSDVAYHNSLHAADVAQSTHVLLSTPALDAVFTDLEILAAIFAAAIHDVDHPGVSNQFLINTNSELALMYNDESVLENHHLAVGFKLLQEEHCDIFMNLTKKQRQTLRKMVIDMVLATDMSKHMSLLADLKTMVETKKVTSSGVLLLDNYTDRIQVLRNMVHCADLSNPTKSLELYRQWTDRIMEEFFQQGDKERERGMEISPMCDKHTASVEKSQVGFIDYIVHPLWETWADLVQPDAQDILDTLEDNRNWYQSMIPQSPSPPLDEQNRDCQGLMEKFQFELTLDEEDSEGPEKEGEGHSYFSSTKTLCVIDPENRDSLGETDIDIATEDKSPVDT
Dual specificity protein kinase CLK4 (Homo sapiens), sequence (Q9HAZ1 whole entry, looked up): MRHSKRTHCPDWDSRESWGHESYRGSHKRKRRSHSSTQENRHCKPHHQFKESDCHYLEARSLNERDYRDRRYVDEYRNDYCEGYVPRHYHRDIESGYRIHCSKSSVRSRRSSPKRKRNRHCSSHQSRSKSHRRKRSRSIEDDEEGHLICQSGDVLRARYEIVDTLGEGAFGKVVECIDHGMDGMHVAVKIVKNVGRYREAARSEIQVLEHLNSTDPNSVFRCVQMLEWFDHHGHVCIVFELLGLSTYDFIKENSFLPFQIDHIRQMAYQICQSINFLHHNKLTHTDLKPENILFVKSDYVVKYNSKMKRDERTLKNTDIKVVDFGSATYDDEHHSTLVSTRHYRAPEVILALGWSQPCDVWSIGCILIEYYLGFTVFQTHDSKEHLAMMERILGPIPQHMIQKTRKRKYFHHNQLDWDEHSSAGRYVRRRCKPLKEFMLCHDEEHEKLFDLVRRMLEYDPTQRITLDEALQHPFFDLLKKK
Ubiquitin carboxyl-terminal hydrolase 1 (Homo sapiens), sequence (O94782 whole entry, looked up): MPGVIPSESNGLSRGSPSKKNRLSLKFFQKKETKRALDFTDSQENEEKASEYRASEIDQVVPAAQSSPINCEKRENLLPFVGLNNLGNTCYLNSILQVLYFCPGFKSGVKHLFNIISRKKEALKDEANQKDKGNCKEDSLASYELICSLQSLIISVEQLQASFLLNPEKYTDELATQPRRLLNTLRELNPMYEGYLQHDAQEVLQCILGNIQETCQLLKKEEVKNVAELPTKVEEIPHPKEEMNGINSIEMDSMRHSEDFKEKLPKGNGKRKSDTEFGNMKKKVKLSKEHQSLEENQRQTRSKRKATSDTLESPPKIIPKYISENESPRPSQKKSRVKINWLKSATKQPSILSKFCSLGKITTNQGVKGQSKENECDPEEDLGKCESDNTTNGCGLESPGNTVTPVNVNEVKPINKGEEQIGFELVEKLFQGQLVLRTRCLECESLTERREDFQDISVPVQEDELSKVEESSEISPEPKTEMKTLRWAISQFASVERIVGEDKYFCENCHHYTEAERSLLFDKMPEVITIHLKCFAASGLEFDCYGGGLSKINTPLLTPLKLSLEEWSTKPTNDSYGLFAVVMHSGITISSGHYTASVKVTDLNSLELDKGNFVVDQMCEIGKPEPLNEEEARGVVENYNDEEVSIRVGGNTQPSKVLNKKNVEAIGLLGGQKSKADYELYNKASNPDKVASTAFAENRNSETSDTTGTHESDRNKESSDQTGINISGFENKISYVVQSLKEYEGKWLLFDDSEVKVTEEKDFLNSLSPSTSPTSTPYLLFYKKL
Cytochrome P450 1A2 (Homo sapiens), sequence (P05177 whole entry, looked up): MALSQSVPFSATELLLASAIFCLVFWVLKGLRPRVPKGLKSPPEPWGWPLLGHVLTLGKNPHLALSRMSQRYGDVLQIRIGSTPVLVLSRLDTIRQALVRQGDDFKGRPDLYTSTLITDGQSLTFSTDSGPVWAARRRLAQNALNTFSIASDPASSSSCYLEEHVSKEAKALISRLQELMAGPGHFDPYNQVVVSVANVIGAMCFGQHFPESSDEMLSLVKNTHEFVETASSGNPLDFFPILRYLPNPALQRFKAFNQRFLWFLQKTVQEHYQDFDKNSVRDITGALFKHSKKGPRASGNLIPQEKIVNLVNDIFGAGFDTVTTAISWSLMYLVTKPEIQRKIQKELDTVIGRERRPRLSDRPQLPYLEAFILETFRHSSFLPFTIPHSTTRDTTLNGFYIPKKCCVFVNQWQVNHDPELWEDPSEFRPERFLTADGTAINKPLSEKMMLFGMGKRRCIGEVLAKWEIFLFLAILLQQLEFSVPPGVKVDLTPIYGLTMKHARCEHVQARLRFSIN
Lysosomal acid glucosylceramidase (Homo sapiens), sequence (P04062 whole entry, looked up): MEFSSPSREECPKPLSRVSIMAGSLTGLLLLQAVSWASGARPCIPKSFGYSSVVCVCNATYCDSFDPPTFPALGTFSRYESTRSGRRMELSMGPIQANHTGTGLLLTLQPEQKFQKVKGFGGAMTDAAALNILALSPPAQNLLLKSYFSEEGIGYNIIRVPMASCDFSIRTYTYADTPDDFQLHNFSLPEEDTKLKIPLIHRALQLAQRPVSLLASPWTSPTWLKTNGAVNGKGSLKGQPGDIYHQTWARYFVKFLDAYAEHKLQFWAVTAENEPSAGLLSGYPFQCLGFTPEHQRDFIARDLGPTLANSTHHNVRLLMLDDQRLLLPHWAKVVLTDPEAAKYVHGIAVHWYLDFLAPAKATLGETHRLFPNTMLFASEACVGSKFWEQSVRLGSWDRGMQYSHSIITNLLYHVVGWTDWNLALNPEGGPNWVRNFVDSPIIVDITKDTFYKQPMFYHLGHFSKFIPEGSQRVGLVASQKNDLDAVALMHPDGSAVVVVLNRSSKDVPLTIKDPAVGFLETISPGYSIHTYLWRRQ
Cytochrome P450 3A4 (Homo sapiens), sequence (P08684 whole entry, looked up): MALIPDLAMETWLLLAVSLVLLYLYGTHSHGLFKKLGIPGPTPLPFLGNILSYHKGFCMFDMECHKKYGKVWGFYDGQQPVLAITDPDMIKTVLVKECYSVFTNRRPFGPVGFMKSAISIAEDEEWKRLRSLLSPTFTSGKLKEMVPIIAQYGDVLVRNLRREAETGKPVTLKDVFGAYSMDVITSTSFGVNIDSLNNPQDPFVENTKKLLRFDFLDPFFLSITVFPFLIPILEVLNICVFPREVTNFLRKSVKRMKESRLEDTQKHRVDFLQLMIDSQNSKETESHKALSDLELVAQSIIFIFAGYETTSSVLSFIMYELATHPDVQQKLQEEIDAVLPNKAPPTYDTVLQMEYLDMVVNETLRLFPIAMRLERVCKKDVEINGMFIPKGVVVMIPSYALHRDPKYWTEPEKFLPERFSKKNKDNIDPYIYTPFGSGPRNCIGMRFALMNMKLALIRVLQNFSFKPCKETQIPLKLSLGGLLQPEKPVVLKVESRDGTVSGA

On to `Cc1cnc(CNc2ncnc3ccc(-c4ccoc4)cc23)cn1`, for which the Potency is > 11.4 µM (inactive) in assay [1]; 12.6 µM (active) in [3]; > 46 µM (inactive) in [6]; > 46 µM (inactive) in assay [7]; 0.251 µM (active) in assay [12]; 0.224 µM (active) in assay [13]. Moreover, the values for the activity change, negative = inhibition in assay [2], in [4] and in assay [11] were -14.2% (inactive), -6.73% (inactive) and 0.59% (inactive), respectively. The activity, negative = inhibition in [5] was -13.1% (inactive). Moreover, the call in [8] was inactive. Also, the Potency result in assay [9], in assay [10], in assay [14] and in assay [15] was “inactive” in each case. For the same molecule, the results for the max response in assay [11] (setting [17]) and in assay [11] (setting [18]) were 20.6% and 16.4%, respectively.

On to `COCCn1c(=O)cnc2cnc(Oc3ccc(OC)cc3)nc21`, for which the Potency in assay [1] was > 11.4 µM (inactive); in [3], 5.01 µM (active); in [6], > 9.22 µM (inactive); in assay [7], > 46 µM (inactive). The activity change, negative = inhibition in [2] was -2.08% (inactive); in assay [4], -2.59% (inactive); in assay [11], 2.42% (inactive). Besides, the activity, negative = inhibition in [5] was -5.99% (inactive). Moreover, in assay [8], the result was inactive. The Potency entry in assay [9], in [10], in assay [12], in assay [13], in [14] and in [15] was “inactive” throughout. In addition, the max response in assay [11] (setting [17]) stood at 12.6%; in assay [11] (setting [18]) it was 10.8%.

In the case of `COc1cccc(Cn2c(=O)c(-c3cc(F)cc(F)c3)nc3cnc(N4CCN(C)CC4)nc32)c1`, the Potency in [1] was > 11.4 µM (inactive); in [6] it was > 9.22 µM (inactive); in assay [7] it was > 46 µM (inactive). Moreover, the Potency entry in assay [3], in [9], in [12], in [13], in [14] and in assay [15] was “inactive” each time. Further, in assay [8], the call was inactive. Moreover, in assay [11], the activity change, negative = inhibition was 1.17% (inactive). The max response is 19% in assay [11] (setting [17]) and 18.2% in assay [11] (setting [18]).

With `COc1ncc2nc(-c3cc(F)cc(F)c3)c(=O)n(C)c2n1`, the Potency in assay [1] is > 11.4 µM (inactive); in assay [3], 2 µM (active); in assay [6], > 9.22 µM (inactive); in assay [7] it was > 46 µM (inactive). Besides, the activity change, negative = inhibition in [2] is -19.2% (inactive); in assay [4], -1.78% (inactive); in assay [11], 5.28% (inactive). Further, the activity, negative = inhibition in assay [5] was -3.71% (inactive). For the same molecule, the call in assay [8] was inactive. In addition, the Potency entry in assay [9], in [16], in [13], in assay [14] and in assay [15] was “inactive” each time. The max response in [11] (setting [17]) turned out to be 24.3%; in assay [11] (setting [18]), 28.7%.

On to `CC(=O)NCCNc1cc(-c2ccccc2C)ncn1`, for which the Potency in [1] was > 11.4 µM (inactive); in assay [3], 15.8 µM (active); in [6], > 46 µM (inactive); in assay [7] it was > 46 µM (inactive). For the same molecule, the figures for the activity change, negative = inhibition in [2] and in assay [11] were 12% (inactive) and 3.34% (inactive), respectively. The activity, negative = inhibition in [5] is 16.5% (inactive). For the same molecule, the result in [8] was inactive. In addition, the Potency result in assay [9], in assay [12], in assay [13], in [14] and in assay [15] was “inactive” in each case. Moreover, the max response in assay [11] (setting [17]) turned out to be 16.2%; in assay [11] (setting [18]), 17.3%.

For `Cc1noc(C)c1-c1nccc(N2CCOCC2)n1`, the Potency is > 11.4 µM (inactive) in assay [1], 0.631 µM (active) in [3], > 46 µM (inactive) in assay [7] and 14.1 µM (active) in assay [12]. In addition, the activity change, negative = inhibition in assay [2] was 19% (inactive); in [4], 4.77% (inactive); in assay [11], 6.74% (inactive). The activity, negative = inhibition in assay [5] is 14.5% (inactive). The molecule was called inactive in assay [8]. Further, the Potency result in assay [9], in assay [14] and in [15] was “inactive” each time. Also, the results for the max response in [11] (setting [17]) and in [11] (setting [18]) were 6.28% and 17%, respectively.
